Tested on: CSNK1D
Details: concentration: 1 μM, replicates: in singlicate; n = 1
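Also: KINOMEscan kinase panel screen.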

Row | Compound | %Inh [%]
1 | O=c1cc(N2CCOCC2)nc2n(Cc3cccc(Cl)c3Cl)c(C3CC3)nn12 [GSK2358994] | 7
2 | CCc1nc(-c2cccc(C)c2)c(-c2ccnc(NCc3ccccc3)c2)s1 | 29
3 | COc1cc2c(cc1OCCN1CCN(C)CC1)ncc1c3ccc(C#N)cc3[nH]c21 | 18
4 | NCC(NC(=O)c1cc(-c2cn[nH]c2)c(-c2ccnc3[nH]ccc23)s1)c1ccccc1.O=C(O)C(F)(F)F.O=C(O)C(F)(F)F (stereo not shown) [GSK1325775] | 91.9
5 | O=c1cc(N2CCOCC2)nc2n(Cc3cccc4ccccc34)ccn12 [GSK2333389] | 42
6 | O=C(Nc1n[nH]c2cc(-c3cccc(F)c3)ccc12)C1CC1 [SB-735464] | 0
7 | C[C@@H](Oc1cc(-n2cnc3ccc(NC(=O)NC(C)(C)C)cc32)sc1C(N)=O)c1ccccc1Cl [GSK346294] | 3
8 | Cn1ccc2ncnc(Oc3ccc(NC(=O)Nc4ccncc4)c(Cl)c3)c21 | 0
9 | Nc1nc(-c2ccc3c(N)n[nH]c3c2)cc(N2CCCC2)n1 [GSK2227430] | 0
10 | O=C(NOCC1CC1)c1ccc(F)c(F)c1Nc1ccc(I)cc1Cl | 0
11 | Cn1cc(-c2ccc3c(c2)CCN3C(=O)Cc2ccccc2Cl)c2c(N)ncnc21 [GSK2608885] | 11
12 | COc1ccc(S(=O)(=O)NC2CCN(c3cc(C)nc(Nc4cccc(C#N)c4)n3)CC2)cc1.O=C(O)C(F)(F)F [GSK1653539] | 19
13 | Cc1ccc(C(=O)NCC(N)=O)cc1-n1c(C)cc(OCc2ccc(F)cc2F)c(Br)c1=O | 19
14 | N#Cc1ccc(-c2cc(-c3c[nH]nc3-c3ccccn3)ccn2)cc1 [GW693028] | 62
15 | Fc1ccc(-c2ncn(CCCN3CCOCC3)c2-c2cccnc2)cc1 [SB-211743] | 4
16 | COc1cc2ncn(-c3cc(OCc4sccc4Cl)c(C(N)=O)s3)c2cc1OC [GSK448459] | 16
17 | O=C(NCCNc1ccnc(Nc2ccc(F)cc2)n1)c1cc2ccccc2s1 [GSK1379874] | 0

Row | Compound | %Inh [%]
18 | CCc1ccnc(/C=C/c2n[nH]c3cc(Sc4ccccc4C(=O)NC)ccc23)c1 | 8
19 | Cc1nnc(-c2ccc3ncc(-c4ccc(S(C)=O)cc4)n3c2)o1 (stereo not shown) | 0
20 | CCn1cnc2c(N)ncnc21 [GW345098] | 21
21 | Nc1nccc(-c2c(-c3ccc(F)cc3)ncn2C2CCN(CC(F)(F)F)CC2)n1 [SB-236560] | 86
22 | O=C(NCCNc1ccnc(Nc2ccc(F)cc2)n1)Nc1ccccc1F [GSK1379880] | 11
23 | O=c1cc(N2CCOCC2)nc2n(Cc3cccc(C(F)(F)F)c3)ccn12 [GSK2297543] | 17
24 | COc1ccc(Nc2nccc(N3CCC(NC(=O)Nc4cc(C)ccc4C)C3)n2)cc1 (stereo not shown) [GSK1379741] | 0
25 | O=C1NC(=O)C(N2CCc3ccccc32)=C1c1cccc(Cl)c1 [SB-408010] | 0
26 | Cc1c(Cn2c(C)nn3c(=O)cc(N4CCOC(C)C4)nc23)cccc1C(F)(F)F (stereo not shown) [GSK2344444] | 0
27 | Fc1ccc(-c2ncn(CCCN3CCOCC3)c2-c2ccccn2)cc1 [SB-211742] | 10
28 | Cc1c2ccc(N(C)c3ccnc(Nc4cccc(S(N)(=O)=O)c4)n3)cc2nn1Cc1ccccc1.Cl.Cl [GW787226] | 0
29 | CC(C)(C)n1cnc2c(N)ncnc21 [SKF-97359] | 0
30 | COCCNC(=O)c1ccc(-c2cc(C(=O)NC3CC3)cc(F)c2C)cc1 [GW868318] | 1
31 | Cc1cccc(-c2nc(Nc3ccc4ncsc4c3)c3ccccc3n2)n1 [GW867588] | 0
32 | CN(C(=O)c1ccc(-c2cc(-c3c[nH]nc3-c3ccccn3)ccn2)cc1)C1CCOCC1 [GW810083] | 29
33 | Cc1ccc(NC(=O)c2ccnc(N3CCN(C)CC3)c2)cc1-c1ccc(C(=O)NCC2CC2)cc1 [GW775604] | 0

Tested on: CSNK1E
Details: concentration: 1 μM, replicates: in singlicate; n = 1

Row | Compound | %Inh [%]
34 | O=c1cc(N2CCOCC2)nc2n(Cc3cccc(Cl)c3Cl)c(C3CC3)nn12 [GSK2358994] | 11
35 | CCc1nc(-c2cccc(C)c2)c(-c2ccnc(NCc3ccccc3)c2)s1 | 8
36 | COc1cc2c(cc1OCCN1CCN(C)CC1)ncc1c3ccc(C#N)cc3[nH]c21 | 0
37 | NCC(NC(=O)c1cc(-c2cn[nH]c2)c(-c2ccnc3[nH]ccc23)s1)c1ccccc1.O=C(O)C(F)(F)F.O=C(O)C(F)(F)F (stereo not shown) [GSK1325775] | 99.4
38 | O=c1cc(N2CCOCC2)nc2n(Cc3cccc4ccccc34)ccn12 [GSK2333389] | 20
39 | O=C(Nc1n[nH]c2cc(-c3cccc(F)c3)ccc12)C1CC1 [SB-735464] | 0
40 | C[C@@H](Oc1cc(-n2cnc3ccc(NC(=O)NC(C)(C)C)cc32)sc1C(N)=O)c1ccccc1Cl [GSK346294] | 19
41 | Cn1ccc2ncnc(Oc3ccc(NC(=O)Nc4ccncc4)c(Cl)c3)c21 | 0
42 | Nc1nc(-c2ccc3c(N)n[nH]c3c2)cc(N2CCCC2)n1 [GSK2227430] | 25
43 | O=C(NOCC1CC1)c1ccc(F)c(F)c1Nc1ccc(I)cc1Cl | 3
44 | Cn1cc(-c2ccc3c(c2)CCN3C(=O)Cc2ccccc2Cl)c2c(N)ncnc21 [GSK2608885] | 87
45 | COc1ccc(S(=O)(=O)NC2CCN(c3cc(C)nc(Nc4cccc(C#N)c4)n3)CC2)cc1.O=C(O)C(F)(F)F [GSK1653539] | 54
46 | Cc1ccc(C(=O)NCC(N)=O)cc1-n1c(C)cc(OCc2ccc(F)cc2F)c(Br)c1=O | 0
47 | N#Cc1ccc(-c2cc(-c3c[nH]nc3-c3ccccn3)ccn2)cc1 [GW693028] | 32
48 | CC(C)(CN)c1nc(-c2ccc(Cl)c(O)c2)c(-c2ccncc2)[nH]1.O=C(O)C(F)(F)F [SB-477794] | 99.6
49 | Fc1ccc(-c2ncn(CCCN3CCOCC3)c2-c2cccnc2)cc1 [SB-211743] | 24
50 | COc1cc2ncn(-c3cc(OCc4sccc4Cl)c(C(N)=O)s3)c2cc1OC [GSK448459] | 28

Row | Compound | %Inh [%]
51 | O=C(NCCNc1ccnc(Nc2ccc(F)cc2)n1)c1cc2ccccc2s1 [GSK1379874] | 37
52 | CCc1ccnc(/C=C/c2n[nH]c3cc(Sc4ccccc4C(=O)NC)ccc23)c1 | 0
53 | Cc1nnc(-c2ccc3ncc(-c4ccc(S(C)=O)cc4)n3c2)o1 (stereo not shown) | 0
54 | CCn1cnc2c(N)ncnc21 [GW345098] | 55
55 | Nc1nccc(-c2c(-c3ccc(F)cc3)ncn2C2CCN(CC(F)(F)F)CC2)n1 [SB-236560] | 96.6
56 | O=C(NCCNc1ccnc(Nc2ccc(F)cc2)n1)Nc1ccccc1F [GSK1379880] | 9
57 | O=c1cc(N2CCOCC2)nc2n(Cc3cccc(C(F)(F)F)c3)ccn12 [GSK2297543] | 0
58 | COc1ccc(Nc2nccc(N3CCC(NC(=O)Nc4cc(C)ccc4C)C3)n2)cc1 (stereo not shown) [GSK1379741] | 12
59 | O=C1NC(=O)C(N2CCc3ccccc32)=C1c1cccc(Cl)c1 [SB-408010] | 0
60 | Cc1c(Cn2c(C)nn3c(=O)cc(N4CCOC(C)C4)nc23)cccc1C(F)(F)F (stereo not shown) [GSK2344444] | 0
61 | Fc1ccc(-c2ncn(CCCN3CCOCC3)c2-c2ccccn2)cc1 [SB-211742] | 9
62 | Cc1c2ccc(N(C)c3ccnc(Nc4cccc(S(N)(=O)=O)c4)n3)cc2nn1Cc1ccccc1.Cl.Cl [GW787226] | 0
63 | CC(C)(C)n1cnc2c(N)ncnc21 [SKF-97359] | 39
64 | COCCNC(=O)c1ccc(-c2cc(C(=O)NC3CC3)cc(F)c2C)cc1 [GW868318] | 31
65 | Cc1cccc(-c2nc(Nc3ccc4ncsc4c3)c3ccccc3n2)n1 [GW867588] | 6
66 | CN(C(=O)c1ccc(-c2cc(-c3c[nH]nc3-c3ccccn3)ccn2)cc1)C1CCOCC1 [GW810083] | 42
67 | Cc1ccc(NC(=O)c2ccnc(N3CCN(C)CC3)c2)cc1-c1ccc(C(=O)NCC2CC2)cc1 [GW775604] | 24
